About 83,000 compounds went through this panel and 20% of them were active in at least one assay; those are over-represented in the sample as a whole.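 The endpoint reported here, percent growth, reads 100 for growth as untreated, 0 for no net growth and -100 for all cells dead.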 A number with no mark means an inactive call. The source made the active and inactive calls. How the source made its calls: active means growth percent below 10; inactive means the rest.
Columns and labels:
Test in all cases: NCI-60 one-dose screen, 48 h (100 = growth as untreated, 0 = no growth, -100 = all killed)
Conditions in all cases: 10 µM unless noted
SK-MEL-2 melanoma = system: SK-MEL-2 melanoma
EKVX NSCLC = system: EKVX NSCLC
SN12C renal = system: SN12C renal
UO-31 renal = system: UO-31 renal
TK-10 renal = system: TK-10 renal
ACHN renal = system: ACHN renal
CAKI-1 renal = system: CAKI-1 renal
A498 renal = system: A498 renal
CCRF-CEM leukemia = system: CCRF-CEM leukemia
MOLT-4 leukemia = system: MOLT-4 leukemia

SMILES | growth (SK-MEL-2 melanoma) | growth (EKVX NSCLC) | growth (SN12C renal) | growth (UO-31 renal) | growth (TK-10 renal) | growth (ACHN renal) | growth (CAKI-1 renal) | growth (A498 renal) | growth (CCRF-CEM leukemia) | growth (MOLT-4 leukemia)
CCOC(=O)CNC(=O)C1(NC(=O)CNC(=O)OCc2ccccc2)CCCC1 | 107% | 99.4% | 93.8% | 98.6% | 102% | 103% | 95.2% | 102% | 102% | 106%
CCN(Cc1cccc(S(=O)(=O)[O-])c1)c1ccc(C(=C2C=CC(=[N+](CC)Cc3cccc(S(=O)(=O)O)c3)C=C2)c2ccccc2S(=O)(=O)O)cc1 | 115% | 94.1% | 109% | 85.9% | 93.1% | 104% | 96.7% | 134% | 95.3% | 96.5%
CN(C)CCCN=c1cc2c(=O)n(CCCN(C)C)c(=O)c3c(NCCCN(C)C)cc4c(O)n(CCCN(C)C)c(=O)c1c4c3-2 | -9.31% (active) | -18.4% (active) | 9.31% (active) | -26.6% (active) | 7.45% (active) | -41.6% (active) | 4.58% (active) | -64.8% (active) | 10.8% | 25.1%
O=c1c2c(=NCCCN3CCCC3)cc3c(=O)n(CCCN4CCCC4)c(=O)c4c(NCCCN5CCCC5)cc(c(O)n1CCCN1CCCC1)c2c4-3 | 1.12% (active) | -17.2% (active) | 10.3% | -34.9% (active) | 13.1% | -31.2% (active) | 14.4% | -67.3% (active) | 10.1% | 16.5%
ICCC(c1ccccc1)(c1ccccc1)c1ccccc1 | 48.7% | 88.4% | 69.7% | 49.6% | 73.5% | 68.9% | 74.9% | 51.7% | 31.6% | 39.4%
C=C1CCC2C(C)(COC(=O)CC)C(OC(=O)CC)CCC2(C)C1C/C=C1/C(=O)OCC1OC(=O)CC (stereo not given) | 19.1% | 85.1% | 0.261% (active) | -72.2% (active) | 1.32% (active) | -90.7% (active) | 19.2% | 81.4% | -25.5% (active) | -11% (active)
O=C(Oc1cccc2ccccc12)c1ccccc1C(=O)c1ccccc1 | 97.1% | 80% | 101% | 60.8% | 129% | 95.5% | 88.1% | 70.8% | 16% | 14.8%
O=C(Nc1ccc(Cl)cc1)Nc1ccccc1CNc1nc(Nc2ccc(OCCN3CCCC3)cc2)ncc1Cl | 102% | 33.7% | 93.2% | -6.76% (active) | -51.5% (active) | -54.4% (active) | 5.67% (active) | 75.6% | 4.29% (active) | -13.4% (active)
CC(=O)Nc1ccc(C(=O)COc2ccc(/C=C3\CCc4ccccc4C3=O)cc2)cc1 | 77.8% | 99.8% | 103% | 33.2% | 112% | 103% | 94.8% | 66.3% | 89.4% | 78.8%
O=C(NC1CCS(=O)(=O)C1)c1ccc(C(=O)c2ccccc2)cc1 (stereo not given) | 7.36% (active) | 96.3% | 105% | 76.5% | 137% | 98.1% | 98.2% | 110% | 127% | 109%
COc1ccc(CNC(=O)c2c(C)n([O-])c3ccccc3[n+]2=O)cc1 | 95.8% | 83.8% | 101% | 32.9% | 120% | 109% | 112% | 96.1% | 98.4% | 93.4%
CC(C)=CCCC(C)c1ccc(C)c2c1OCN(CC1CCNCC1)C2 (stereo not given) | 96.3% | 93% | 76.7% | 60.5% | 86% | 92.9% | 80.2% | 75.6% | 26.7% | 34.1%
C(=C1c2ccccc2-c2ccccc21)c1ccccn1 | 54.2% | 70.6% | 80.3% | 79.6% | 91.7% | 96.5% | 52% | 97.8% | 85.5% | 67.3%
C[C@]12CCC(=O)C=C1CC[C@H]1[C@@H]3C[C@@H](O)[C@](O)(C(=O)CO)[C@@]3(C)C[C@H](O)[C@@]12F | 109% | 88.4% | 82.9% | 74.1% | 104% | 104% | 78.5% | 97.2% | 97.1% | 84.1%
O=c1ccn(C2CC=C(CO)O2)c(=O)[nH]1 (stereo not given) | 105% | 105% | 92.1% | 110% | 100% | 109% | 63.1% | 101% | 90.4% | 101%
Cn1c(=O)c2[nH]c(=S)n(Cc3ccccc3)c2n(C)c1=O | 104% | 125% | 99% | 91.4% | 104% | 96.1% | 111% | 92.8% | 113% | 81.9%
O=C(N/N=C/c1ccc(Cl)cc1Cl)c1ccccc1Nc1cccc(C(F)(F)F)c1 | 54.9% | -27.9% (active) | 53.3% | 25.7% | 106% | 35.9% | 55.5% | -7.44% (active) | 32.4% | 55.8%
CCCCc1ccc(C(N)=O)nc1 | 96% | 100% | 98.7% | 88.7% | 103% | 98.8% | 102% | -4.32% (active) | 92% | 101%
CC(=O)N1N=C(c2ccc(C(F)(F)F)cc2)CC1c1ccc2c(c1)OCO2 (stereo not given) | 76.2% | 81.4% | 83.5% | 55.9% | 100% | 95.7% | 70.8% | 103% | 83.3% | 77.9%
Fc1ccc(-c2nn3c(-c4cc(C(F)(F)F)cc(C(F)(F)F)c4)nnc3s2)cc1 | -33.3% (active) | 71.1% | 46.7% | 29.2% | -40% (active) | 11.6% | 69.8% | -18.5% (active) | 87% | 93%
Nc1ccccc1-c1ccn[nH]1 | 83.5% | 87% | 87.9% | 50.9% | 119% | 70.5% | 68.4% | 103% | 97.4% | 98.7%
C[C@H]1C(=O)N2c3ccccc3[C@@]3(O)C[C@@H](n4cnc5ccccc5c4=O)C(=O)N1[C@@H]23 | 19.2% | 103% | 120% | 86.5% | 109% | 104% | 99.2% | 121% | 95% | 105%
CCN(CC)c1ccc(N=C2C=CC(=O)C=C2NC(C)=O)cc1 | 98.6% | 106% | 97.5% | 71% | 95.9% | 83.7% | 105% | 82.1% | 87.6% | 99.5%
Cc1ccc(S(=O)(=O)NCCN2c3nc4ccccc4cc3Sc3cc4ccccc4nc32)cc1 | 44.2% | 70.3% | 66% | -32% (active) | 84.5% | 54.2% | 92.5% | 149% | 93.7% | 108%
Cc1ncc(C(=O)Nc2ccc(CN3CCN(C)CC3)c(C(F)(F)F)c2)cc1C#Cc1cncc2ncccc12 | 14.5% | 78.3% | 50.6% | 1.39% (active) | 82.6% | 26.8% | 50% | -4.12% (active) | 66.7% | 41.6%
